Z-score and composite z-score data for 27 compounds are collected here from PubChem BioAssay.

The source made the active and inactive calls.

Sequence of Streptavidin (Streptomyces avidinii) (P22629 whole entry, looked up): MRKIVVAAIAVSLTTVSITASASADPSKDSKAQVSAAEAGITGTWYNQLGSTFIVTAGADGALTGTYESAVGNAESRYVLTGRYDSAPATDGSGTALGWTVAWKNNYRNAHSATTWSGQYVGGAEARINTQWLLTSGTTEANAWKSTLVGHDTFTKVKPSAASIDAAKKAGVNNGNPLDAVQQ

System in the first experiment: not listed separately
In words: CREB reporter modulators under forskolin, primary screen, cell-based, PC12, CRE-LacZ reporter, forskolin-stimulated (AID 1146).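 Also: PC12 cells with 6xCRE LacZ reporter stimulated by forskolin 10 µM; beta-galactosidase reporter signal reflecting CREB driven transcription.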 The settings on record: luminescence, 4.5 h, higher = more signal, called active from +8 up or from −8 down.
Regarding `COc1ccc([Si](C)(C)[C@@H]2[C@@H](CC(=O)N(CCO)Cc3ccccc3)O[C@]3(C(=O)N(C)c4ccccc43)[C@H]2C)cc1`, the z-score was 1.37 (inactive).
The same measure, in the same setting: as for `CC(C)N1C(=O)C[C@@](C(=O)NCc2ccccc2)(c2ccc([N+](=O)[O-])cc2)[C@H]1c1ccc(CO)cc1`, the figure is -0.703 (inactive); as for `O=C1C2C=CC(C(O)c3ccc(B(O)O)cc3)N(Nc3ccccc3)C2C(=O)N1c1ccccc1` (configuration not stated), 1.11 (inactive).
As to `O=C(CCN1CCOCC1)c1cccc(O)c1`, the z-score was 5.37 (inactive).
On to `C=CC[C@]1(C(=O)N2CCOCC2)N=C(c2ccc(OCCCO)cc2)O[C@H]1c1ccccc1`, for which the z-score was -0.302 (inactive).
For `C=CC(=C)C1=CCO[C@@H]1[C@H]1CCCN1S(=O)(=O)c1ccccc1[N+](=O)[O-]`, the z-score is 0.619 (inactive).
The same measure, in the same setting: as for `COc1ccc(C#Cc2ccc3c(c2)[C@]2(C(=O)N3)[C@H](c3ccc(O)cc3)N3[C@H](c4ccccc4)[C@H](c4ccccc4)OC(=O)[C@H]3[C@@H]2C(=O)NC[C@H](O)c2ccccc2)cc1`, the figure is -1.12 (inactive).
For the compound `CN1C=C(C(=O)OCCS(C)(=O)=O)C(C(=O)OCCS(C)(=O)=O)=CC(CCCO)=CC1C1CC1` (configuration not stated), the z-score was -0.657 (inactive).
As for `C=CC[C@@]1(C(=O)NCC(O)CO)N=C(c2ccc(OCCCO)cc2)O[C@@H]1c1ccccc1N=[N+]=[N-]` (some centres not stated), the z-score was -0.815 (inactive).

Another experiment has as its target Streptavidin (Streptomyces avidinii) (UniProt P22629). Kind of experiment: streptavidin binders on small-molecule microarray, primary screen, artefact control for SMM compound annotation, biophysical, 635/667 nm fluorescence (AID 1147).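 Also: signal reflects streptavidin binding to arrayed compounds as a control protein.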 The settings on record: streptavidin binding, higher = more signal.
Compound `C=CCC(OC(C)=O)[C@@H]1[C@@H](N(Cc2cc3ccccc3o2)C(=O)c2ccc(C)cc2)c2cc(OCCCO)ccc2N1C(=O)c1ccc2ccccc2c1` (some centres not stated) returned a composite z-score of 0.0282.
Same read-out and setting: as for `COc1c(C)cc(-c2cc3c(c(-c4ccc(Oc5ccccc5)cc4)n2)[Si](C(C)C)(C(C)C)OC3)cc1C`, the figure is -0.246.
With `COc1ccc([Si](C)(C)[C@@H]2[C@@H](CC(=O)N3CCC[C@H]3CO)O[C@]3(C(=O)N(C)c4c(Br)cc(C)cc43)[C@H]2C)cc1`, the composite z-score worked out at 0.367.
As for `CCC(CC)C(O)C1C=CC2C(=O)N(c3ccccc3)C(=O)C2N1Nc1ccc(C#N)cc1` (configuration not stated), the composite z-score turned out to be 1.24.
Same read-out and setting: with `C=CCC(OC(C)=O)[C@@H]1[C@@H](N(Cc2ccc(-c3ccccc3)cc2)C(=O)Cc2ccc(F)cc2)c2cc(OCCCO)ccc2N1C(=O)c1ccc2ccccc2n1` (some centres not stated) the figure was 0.171; with `C=C[C@@H](COC(C)=O)N(Cc1ccccc1[N+](=O)[O-])S(=O)(=O)c1ccc(Br)cc1`, 1.16.
On the same count and under the same terms, as for `COCCOC(=O)N1C(=O)[C@@]2(c3cc(C#CC4=CCCCC4)ccc31)[C@H](C(=O)NC[C@H](O)c1ccccc1)[C@H]1C(=O)O[C@H](c3ccccc3)[C@H](c3ccccc3)N1[C@@H]2c1ccc(O)cc1`, the figure is 1.
With `[N-]=[N+]=Nc1ccccc1[C@@H]1OC(c2ccc(OCCCO)cc2)=N[C@]1(CCS(=O)(=O)c1ccccc1)C(=O)N1CCOCC1`, the composite z-score came out at 1.52.
Still for that read-out and setting: as for `Cc1ccc(S[C@]2(C(=O)NCC(C)C)CC(=O)N(Cc3ccccc3Cl)[C@@H]2c2ccc(CO)cc2)cc1`, the figure is -1.67; as for `CC(C)C(=C=CC[C@@H](O)c1ccccc1OCCO)C[C@@H](O)c1ccccn1`, -0.0132.
Still for that read-out and setting: with `O=C1O[C@H](c2ccccc2)[C@H](c2ccccc2)N2[C@H]1[C@@H](C(=O)NC[C@H](O)c1ccccc1)[C@]1(C(=O)Nc3ccc(C#CCCO)cc31)[C@H]2c1ccc(O)cc1` the figure was -1.11; with `COCCOC(=O)N1C(=O)[C@@]2(c3cc(C#CCNC(N)=O)ccc31)[C@H](c1ccccc1OCCO)N1[C@H](c3ccccc3)[C@H](c3ccccc3)OC(=O)[C@H]1[C@@H]2C(N)=O`, 0.234; with `O=C1C2C=CC(C(O)c3cccs3)N(Nc3ccccc3F)C2C(=O)N1c1ccccc1` (configuration not stated), 0.295.
On the same count and under the same terms, as for `COCCOC(=O)N1C(=O)[C@@]2(c3cc(C#Cc4ccc(OC)cc4)ccc31)[C@H](C(=O)N1CCN(c3ncccn3)CC1)[C@H]1C(=O)O[C@H](c3ccccc3)[C@H](c3ccccc3)N1[C@@H]2c1ccc(O)cc1`, the figure is -0.0988; as for `COC(=O)c1ccc(C23CC2(C(NP(=O)(c2ccccc2)c2ccccc2)c2ccccc2)C3)cc1` (configuration not stated), 1.7.
In turn, `CS(=O)(=O)CCOC(=O)C1=CC(CCCO)=CC(c2cccs2)N(Cc2cc3c(cc2Br)OCO3)C=C1C(=O)OCCS(C)(=O)=O` (configuration not stated) showed a composite z-score of 2.16.
`CC(C)c1ccc(NN2C(C(O)c3ccc(N(C)C)cc3)C=CC3C(=O)N(c4ccccc4)C(=O)C32)cc1` (configuration not stated) had a composite z-score of 1.76.
With `COCCOC(=O)N1C(=O)[C@@]2(c3cc(C#CCC(C(=O)OC)C(=O)OC)ccc31)[C@H](c1ccc(O)cc1)N1[C@H](c3ccccc3)[C@H](c3ccccc3)OC(=O)[C@H]1[C@@H]2C(N)=O`, the composite z-score stood at 1.04.
